We go through 13 molecules from PubChem BioAssay (EPA / NIEHS).

Records with an inconclusive call do not appear. Calls of active or inactive are those of the source. Rule for the calls: active = hit-call score of the fitted dose curve at least 0.9, where 1 is the maximum; inconclusive = response in the unintended direction; inactive = score below 0.9.

This test is described as follows: ATG_M_61_XSP1: Attagene TRANS-FACTORIAL Multi-Species (XSP1) HepG2 Assay for M61 Transcription Factor (Internal Marker) (AID 2283797). Here is the method: ATG_XSP1_multi-species_TRANS is a cell-based, multiplexed assay created by modifying the existing Attagene TRANS-FACTORIAL system to include a panel of nuclear receptors from some or all the following species: human (Homo sapiens), mouse (Mus musculus), frog (Xenopus laevis), zebrafish (Danio rerio), chicken (Gallus gallus), and turtle (Chrysemys picta). The ECOTOX-FACTORIAL format uses HepG2, a human liver cell line, with measurements taken at 24 hours after chemical dosing in a 24-well plate. Xsp1 included 3 nM 6-alpha-fluorotestosterone to partially stimulate the androgen receptor.ATG_M_61_XSP1 is one of 29 assay components measured or calculated from the ATG_XSP1_multi-species_TRANS assay. It is designed to make measurements of mRNA induction, a form of inducible reporter, as detected with fluorescence intensity signals by Reverse transcription polymerase chain reaction (RT-PCR) and Capillary electrophoresis technology.This assay endpoint, ATG_M_61_XSP1, was analyzed in the positive analysis fitting direction relative to DMSO as the negative control and baseline of activity. Using a type of inducible reporter, measures of mRNA for gain-of-signal activity can be used to understand the background control at the transcription factor-level as they relate to the gene. Furthermore, this assay endpoint can be referred to as a secondary readout, because this assay has produced multiple assay endpoints where this one serves a background control function. To generalize the intended target to other relatable targets, this assay endpoint is annotated to the background measurement intended target family, where the subfamily is internal marker.
Human liver HepG2 cells are transiently transfected with multiple reporter transcription units (MRTUs) in 6-well plates using FuGene 6 reagent (Roche; 3 ml FuGene/1 mg DNA). The MRTU constructs are regulated by a cis-regulating element (promoter). […] A major difference between the CIS and TRANS system is that in CIS activities of endogenous TFs are measured, whereas the TRANS assay evaluates changes in activities of exogenous, chimeric NR-Gal4 proteins. […] At the end of 24 hour incubation, total RNA was isolated using TriZol reagent (Invitrogen). The isolated RNA is then reverse-transcribed using oligo(dT) primer and Mo-MLV reverse transcriptase (Invitrogen) with DNAse I (Ambion) treatment for 30 min. The one-tenth of the produced cDNA was amplified by PCR using Taq DNA polymerase (Invitrogen) and two reporter sequence-specific primers. The PCR products were fluorescently labeled by primer extension with 6-arboxyfluorescein (6-FAM) 5'-labeled reporter sequence-specific primer (2 min at 95 C, 20 s at 68 C and 10 min at 72 C) and these products were digested with 5U of HpaI (New England Biolabs) for 2h at 37 C. The fragments were purified using Qiaquick PCR columns (Qiagen), analyzed on an ABI 3130xL genetic analyzer (Applied Biosystems) with peak positions identified by using a set of X-rhodamine (ROX)-labeled MapMarker1000 molecular weight standards (BioVentures). The raw capillary electrophoresis data was processed using Attagraph software (Attagene).
Take `COP(=S)(OC)Oc1nc(Cl)c(Cl)cc1Cl`: the result was inactive.
As for `CO/C=C(/C(=O)OC)c1ccccc1Oc1cc(Oc2ccccc2C#N)ncn1`, the molecule was classed as inactive.
The same measure for `CON(C)C(=O)Nc1ccc(Cl)c(Cl)c1`: “inactive”; for `CCCCC(CC)COC(=O)c1ccccc1C(=O)OCC(CC)CCCC` (stereo not drawn): “inactive”.
For `CCCCNC(=O)OCC#CI` the value was “inactive”; for `CC(C)(C)c1ccc(CSc2cnn(C(C)(C)C)c(=O)c2Cl)cc1`, “inactive”.
The same measure for `C=CC1(C)OC(=O)N(c2cc(Cl)cc(Cl)c2)C1=O` (stereo not drawn): “inactive”; for `COC(=O)N(OC)c1ccccc1COc1ccn(-c2ccc(Cl)cc2)n1`: “inactive”; for `CCOP(=S)(OCC)SCn1c(=O)oc2cc(Cl)ccc21`: “inactive”.
Turning to `CC(C)Oc1cc(-n2nc(C(C)(C)C)oc2=O)c(Cl)cc1Cl`, the call was inactive.
Take `CCCN(CCC)c1c([N+](=O)[O-])cc(S(N)(=O)=O)cc1[N+](=O)[O-]`: the outcome was inactive.
For `C#CCOS(=O)OC1CCCCC1Oc1ccc(C(C)(C)C)cc1` (stereo not drawn) the value was “inactive”; for `COc1ccc(C(c2ccc(OC)cc2)C(Cl)(Cl)Cl)cc1`, “inactive”.
